About 83,000 compounds went through this panel and 20% of them were active in at least one assay; those are over-represented in the sample as a whole.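 Activity criterion: percent growth below 10, measured after cells in 96-well plates were exposed to a single compound concentration for 48 hours.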 Activity calls are given as the source filed them.
Tests used:
Test in all cases: NCI-60 one-dose screen, 48 h (100 = growth as untreated, 0 = no growth, -100 = all killed)
Settings in all cases: 10 µM unless noted
[1] = tested on: NCI-H226 lung
[2] = tested on: NCI-H322M lung
[3] = tested on: HOP-62 NSCLC
[4] = tested on: NCI-H460 lung
[5] = tested on: HOP-92 NSCLC
[6] = tested on: NCI-H522 lung
[7] = tested on: A549/ATCC NSCLC
[8] = tested on: 786-0 renal
[9] = tested on: COLO 205 colon
[10] = tested on: DU-145 prostate

Measured: growth

C[C@@H]1CN(c2ccc3ncc(C#Cc4cncc(C(=O)Nc5ccc(CN6CCN(C)CC6)c(C(F)(F)F)c5)c4)n3n2)C[C@H](C)O1
active: [1] -48.8% | [2] -19.4% | [3] -30.1% | [4] -77.7% | [5] -44.4% | [6] -78.8% | [7] -82.5% | [8] -74.8% | [9] -76.8% | [10] -97.5%

O=C(CSc1nc2sc3c(c2c(=O)n1-c1ccc(Cl)cc1)CCCC3)NNC(=O)Nc1cccc(C(F)(F)F)c1
active: [4] 5.83% | [5] -14.1%
inactive: [1] 32.6% | [2] 49.4% | [3] 37.9% | [6] 23.1% | [7] 24% | [8] 30.3% | [9] 27% | [10] 18.2%

O=C(CCN1C(=O)/C(=C/c2ccccc2F)SC1=S)N1CCOCC1
inactive: [1] 105% | [2] 80.5% | [3] 117% | [4] 90.7% | [5] 133% | [6] 41.4% | [7] 102% | [8] 77.4% | [9] 108% | [10] 57.5%

CS(=O)(=O)c1ccc(-n2cc(/C=C/C(=O)c3ccc(NC(=O)CO[N+](=O)[O-])cc3)c(-c3ccc(Cl)cc3)n2)cc1
inactive: [1] 72.2% | [2] 97.1% | [3] 103% | [4] 106% | [5] 90.2% | [6] 103% | [7] 91.8% | [8] 67.6% | [9] 111% | [10] 101%

C#Cc1nc(C2=C(C)C(OC(=O)CCC(=O)O)CC2)cs1 (stereo not given)
inactive: [1] 106% | [2] 104% | [3] 111% | [4] 107% | [5] 106% | [6] 101% | [7] 90.7% | [9] 122% | [10] 106%
active: [8] -86.5%

Clc1ccc2c(NCCCn3ccnc3)c3oc4ccccc4c3nc2c1
inactive: [1] 51.4% | [2] 40.7% | [3] 65.9% | [5] 33.1% | [6] 44% | [7] 34.4% | [9] 31.8% | [10] 24.6%
active: [4] -7.61% | [8] -9.95%

CCOC(=O)c1sc(N)c(C(=O)OCC)c1C
active: [5] -7.89%
inactive: [1] 59.7% | [2] 83.1% | [3] 52.6% | [4] 92.5% | [6] 56.9% | [7] 65.3% | [8] 50.4% | [9] 68.4% | [10] 66.2%

O=C(CSc1nccc(=O)[nH]1)Nc1ccc(-c2nc3ccccc3[nH]2)cc1
inactive: [1] 105% | [2] 98.2% | [3] 94.3% | [4] 110% | [5] 103% | [6] 104% | [7] 110% | [8] 101% | [9] 113% | [10] 106%

C#Cc1nc(C2=C(C)/C(=N/OCc3ccccc3)CC2)cs1
inactive: [1] 48.4% | [2] 92.6% | [3] 55.6% | [4] 39.6% | [7] 84.5% | [9] 83.5% | [10] 88.5%
active: [5] -79.2% | [6] -56.9% | [8] -95.7%

Cn1c(SCC(=O)c2cccs2)nc2ccccc2c1=O
inactive: [1] 91.9% | [2] 102% | [3] 85.9% | [4] 98.7% | [5] 87.3% | [6] 87.8% | [7] 99.6% | [8] 98.6% | [9] 111% | [10] 105%

C/C(=N\NC(N)=O)c1c(O)sc(=O)[nH]c1=O
inactive: [1] 101% | [2] 97.3% | [3] 96.6% | [4] 106% | [5] 104% | [6] 98.7% | [7] 98.4% | [8] 104% | [9] 108% | [10] 110%

C=CCn1c(SCC(=O)c2ccccc2)nnc1-c1c[nH]c2ccccc12
inactive: [1] 87.8% | [2] 102% | [3] 92.5% | [4] 107% | [5] 81.3% | [6] 97.8% | [7] 100% | [8] 101% | [9] 122% | [10] 109%

COc1ccc(C(=O)/C=C/c2ccc(OCc3ccc(C)cc3)c(OC)c2)cc1OC
inactive: [1] 59.2% | [2] 70.4% | [3] 101% | [4] 60.1% | [5] 60.6% | [6] 72.3% | [7] 63.3% | [8] 83.7% | [9] 95.3% | [10] 70.3%

COc1ccc(NC(=O)c2sc3nc(-c4cnccn4)cc(-c4cccs4)c3c2N)cc1
inactive: [1] 35.5% | [2] 82.3% | [3] 84.4% | [4] 55.3% | [5] 57.7% | [6] 78.2% | [7] 72.5% | [8] 62.7% | [9] 64.7% | [10] 88.9%

CN(C)c1ccc(/C=C2\Cc3c(F)ccc(Br)c3C2=O)cc1
inactive: [1] 76.3% | [2] 85.6% | [3] 91.5% | [4] 88.7% | [5] 91.5% | [6] 96.1% | [7] 94.1% | [8] 98.2% | [9] 98.1% | [10] 97.5%

CC(C)(C)Nc1nc2c(OCCc3ccccc3)cccn2c1-c1ccc(Cl)cc1
active: [5] -24.9% | [6] 3.18% | [9] -3.99%
inactive: [1] 12.4% | [2] 24.6% | [3] 32.4% | [4] 16% | [7] 16% | [8] 26.9% | [10] 48.2%

Clc1ccc2oc3c(OCCCn4ccnc4)c4ccccc4nc3c2c1
inactive: [1] 88.5% | [2] 73.2% | [3] 87.4% | [4] 32.6% | [5] 53% | [6] 44% | [7] 62% | [8] 46.5% | [9] 36% | [10] 64.1%

CS(=O)(=O)c1ccc(-c2nc3ccccn3c2/C=N/Nc2nc(-c3ccc(Br)cc3)cs2)cc1
inactive: [1] 108% | [2] 111% | [3] 121% | [4] 104% | [5] 116% | [6] 99.8% | [7] 109% | [8] 84.8% | [9] 116% | [10] 109%

CC(=O)Oc1ccccc1C(=O)Nc1ccc(C(=O)/C=C/c2cccs2)cc1
inactive: [1] 116% | [2] 106% | [3] 101% | [4] 116% | [5] 108% | [6] 102% | [7] 104% | [8] 88.7% | [9] 126% | [10] 113%

Cn1cc(-c2cc(N)n3nc(-c4cn(C)c5ccc(Cl)cc45)cc3n2)c2cc(Cl)ccc21
inactive: [1] 111% | [2] 85.7% | [3] 102% | [4] 71.4% | [5] 95.3% | [6] 100% | [7] 87.9% | [8] 99.4% | [9] 119% | [10] 71.4%

OC1CCc2c(-c3ccc4ncnc(N5CCc6cc(F)c(Cl)cc65)c4c3)cncc21 (stereo not given)
inactive: [1] 56.7% | [2] 15% | [3] 63.7% | [4] 50.7% | [5] 23.1% | [6] 40.1% | [7] 50.3% | [8] 43.7% | [9] 82.3% | [10] 35.8%

CC(=O)Nc1cc(F)cc(-c2ccc3[nH]cc(-c4ccccc4)c3n2)c1
inactive: [1] 30.9% | [2] 33.4% | [7] 20.1% | [10] 39.8%
active: [3] 3.09% | [4] 3.95% | [5] 0.206% | [6] -67.6% | [8] 1.48% | [9] -68.2%

Cc1c(Nc2nnc(SCC(=O)Nc3sc4c(c3C#N)CCCC4)s2)c(=O)n(-c2ccccc2)n1C
inactive: [1] 104% | [2] 98.9% | [3] 107% | [4] 100% | [5] 121% | [6] 97.5% | [7] 106% | [8] 108% | [9] 118% | [10] 105%

O=C(N/N=C/c1ccc([N+](=O)[O-])o1)c1[nH]c2ccc(Br)cc2c1-c1ccccc1
active: [4] -31.4% | [5] -4.17% | [6] -26.3% | [8] -5.08% | [9] 5.51%
inactive: [1] 15.8% | [2] 41.2% | [3] 24.2% | [7] 21.6% | [10] 16.2%

Cc1[nH]nc2ncc(C#Cc3cncc(C(=O)Nc4ccc(CN5CCN(C)CC5)c(C(F)(F)F)c4)c3)cc12
active: [1] 3.71% | [5] -23% | [9] -25.6%
inactive: [2] 44.3% | [3] 28.9% | [4] 10.7% | [6] 47.8% | [7] 23.9% | [8] 43.1% | [10] 36.4%

COC1CCN(Cc2ccc3c(NNC(=O)c4cnccn4)nc4cc(F)ccc4n23)C1 (stereo not given)
inactive: [1] 28.9% | [2] 30.8% | [3] 30.4% | [5] 40.4% | [7] 18.9% | [8] 12.7% | [9] 12.5% | [10] 34.8%
active: [4] 6.39% | [6] 7.95%

COc1ccc(C(=O)/C=C/c2ccc(OCc3ccc(Cl)cc3)c(OC)c2)cc1OC
inactive: [1] 56.4% | [2] 70.9% | [3] 103% | [4] 61.9% | [5] 64.9% | [6] 68.3% | [7] 70% | [8] 80.7% | [9] 88.4% | [10] 72.3%

Source: PubChem BioAssay (NCI)
